# Screening results deposited in PubChem BioAssay by National Center for Advancing Translational Sciences (NCATS).
# ELG1 genotox: induces genotoxicity in HEK293T cells with luciferase-tagged ELG1 | HEK293T ELG1-luciferase reporter, luminescence, 16 h | Potency, µM (highest dose often 46 µM), for inactives: at the highest dose activity change, positive = activation, hits mostly activators | 330,000 tested, 1.3% active; also: % of control where 0% means no effect; nearly all actives have a fitted effect of over 60% in size
#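 HEK293T cells expressing luciferase-tagged ELG1 were treated with compound or DMSO for 16 hr at 37°C. Luciferase activity was then read after 30 min with ONE-Glo at room temperature; rising signal flags genetic stress.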
# NPC1 prom act: activators of NPC1 promoter | Huh7 NPC1 promoter luciferase reporter, 24 h | Potency, µM (highest dose often 9.22 µM), without a hit: top-dose activation, actives largely listed as activators | 320,000 tested, 2.4% active | AID 485313; also: % of control where 0% means no effect; nearly all actives have a fitted effect of over 60% in size
#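 Stable NPC1-promoter luciferase Huh7 line; cpd (DMSO) 24 h, 37 °C, 5% CO2; Amplite luciferase reagent 10 min RT; luminescence readout. qHTS format.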
# FLuc counter: counter-screen for miR-21 project: firefly luciferase inhibitors or activators. AID 588342. 360,000 tested, 6.9% active. Potency, µM (top dose mostly 57.5 µM), for the others: at the highest dose activity change, negative = inhibition, hits mostly inhibitors. purified FLuc, Km substrates, luminescence inhibition. P08659;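 also: plate controls were vehicle for no effect and reference inhibitor for full effect; nearly all actives have a fitted effect of over 55% in size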
# Target sequence (P08659 whole entry, looked up): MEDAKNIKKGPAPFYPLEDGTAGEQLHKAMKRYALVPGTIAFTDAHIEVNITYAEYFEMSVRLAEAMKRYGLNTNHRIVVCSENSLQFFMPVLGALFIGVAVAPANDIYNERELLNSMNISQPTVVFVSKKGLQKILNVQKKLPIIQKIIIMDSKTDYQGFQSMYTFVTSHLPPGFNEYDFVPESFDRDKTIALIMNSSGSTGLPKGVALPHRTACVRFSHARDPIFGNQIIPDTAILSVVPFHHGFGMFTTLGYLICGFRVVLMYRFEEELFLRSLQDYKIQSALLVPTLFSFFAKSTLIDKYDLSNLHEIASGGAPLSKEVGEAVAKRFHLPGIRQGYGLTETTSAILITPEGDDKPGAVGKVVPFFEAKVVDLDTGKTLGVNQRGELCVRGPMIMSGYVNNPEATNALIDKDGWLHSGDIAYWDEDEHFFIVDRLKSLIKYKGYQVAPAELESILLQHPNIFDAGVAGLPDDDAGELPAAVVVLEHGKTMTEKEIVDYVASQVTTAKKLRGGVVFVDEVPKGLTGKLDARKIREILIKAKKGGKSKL
#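 Biochemical qHTS of compounds, final roughly 60 µM downward over six points, against 10 nM purified firefly luciferase using Km concentrations of substrates (10 uM D-luciferin, 10 uM ATP) in Tris acetate pH 7.5 buffer; luminescence output.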
# Luc counter: counter-screen: inhibitors of Kinase-Glo firefly luciferase. 200,000 tested, 0.28% active. Kinase-Glo luciferase, ATP luminescence, 8 min. Potency, µM (top dose mostly 38.3 µM), for the others: top-dose activity change, negative = inhibition, usual class: inhibitors. Q27757. AID 1379; also: % is scaled to controls: 0 for no effect and ±100 for the full control effect; nearly all actives have a fitted effect of over 60% in size
#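 Luminescence was the read-out, taken after 8-minute incubation at ambient temperature. Luciferase turned over luciferin with 10 uM ATP in imidazole pH 7.2 buffer containing KCl, MgCl2, Tween 20 and BSA.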
# Rab9 prom act: activates the Rab9 promoter | Huh7 Rab9 promoter-luciferase reporter, luminescence, 24 h | AID 485297 | 320,000 tested, 2.8% active | Potency, µM (top dose mostly 9.22 µM), inactives show top-dose activation, negative = inhibition, usual class: activators; also: % of control where 0% means no effect; nearly all actives have a fitted effect of over 60% in size
#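 Promoter activation is measured as luciferase luminescence in Huh7 cells stably transfected with a Rab9 promoter–luciferase construct, following 24 h compound exposure at 37 °C and 10 min reagent incubation at ambient temperature.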
# SMN2 splice up: enhancers of SMN2 splice variant expression; HEK293 SMN2-luciferase splicing reporter, luminescence, 30-36 h; AID 1458; 210,000 tested, 2.8% active; Potency, µM (series often up to 46.1 µM), for the others: at the top dose activity change, positive = activation, actives largely listed as activators; also: % of control where 0% means no effect; nearly all actives have a fitted effect of over 55% in size
#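 HEK293 cells carry an SMN2 minigene-luciferase reporter in which exon 7 inclusion puts luciferase in frame. Cells were seeded at 2000 cells/well, attached for 10-12 hours, then exposed to compounds for 30-36 hours at 37C before ONE-Glo luminescence.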
# An asterisk follows results filed as active; ? = inconclusive; . = not tested or not shown; [ ] = another dose, or the depositor's remark. A selection: hits, their analogues and other compounds. The true share with any hit is near 7.3%. Calls follow the shape of the dose curve; as a rule, active = well fitted curve in the direction sought with a large enough effect; inconclusive = small, poorly fitted or top-dose-only effect, or another doubt; inactive = no such curve, though single readings can be large; an effect the other way counts as inactive or inconclusive. Potency is read from the fitted curve at half-maximal effect.
SMILES,ELG1 genotox,NPC1 prom act,FLuc counter,Luc counter,Rab9 prom act,SMN2 splice up
CC(=O)Oc1ccccc1C(=O)O,.,0.3%[46.1 µM],.,-10.7%,2.2%[46.1 µM],20.1%
CC(NC(=O)C1CCN(S(=O)(=O)c2ccccc2)CC1)c1ccccc1 (stereo not drawn),3.7%,4.1%,-0.7%,.,4.4%,.
CC(C)(C)c1cc(C(=O)N/N=C/c2ccco2)n[nH]1,12.9%,?,13.5µM*,-1.2%,?,?
COCCNC(=O)C1CC(c2ccccc2[N+](=O)[O-])=NO1 (stereo not drawn),3.1%,0.3%,-0.2%,-2.1%,2.0%,-11.6%
O=C(Nc1ccc2c(c1)OCO2)c1noc2c1CCCC2,0.651µM*,0.794µM*,1.51µM*,.,0.631µM*,.
Cc1cnc(NC(=O)CSc2nnc(-c3ccccc3)o2)s1,?,3.55µM*,-8.5%,0.3%,2µM*,10µM*
Cc1cc(C)cc(NC(=O)c2ccc(NC(=O)c3ccco3)cc2)c1,-15.9%,-6.8%,-14.8%,.,3.7%,.
O=C(O)C1C2CCC(C2)C1C(=O)Nc1nc2ccccc2s1 (stereo not drawn),16.1%,0.5%,-0.4%,2.9%,-0.3%,.
CSc1ccccc1NC(=O)CN(C)C(=O)c1ccc2c(c1)OCCO2,0.7%,0.5%,-1.5%,.,-0.3%,.
CCc1ccc(/C=C(/C#N)c2nc(-c3ccc(C)cc3)cs2)cc1,.,.,0.5%,.,.,6.8%
O=C(CSc1nnc2ccccn12)NNC(=O)c1ccc(Cl)cc1,-2.2%,-1.6%,-6.9%,0.2%,-3.6%,-6.6%
Nc1ccc(O)c(-c2nc3ccccc3s2)c1,?,3.16µM*,6.01µM*,2.4%,?,?
CCOc1cc(NC(=O)c2ccco2)c(OCC)cc1NC(=O)Cc1ccc(OC)c(OC)c1,-0.2%,-0.3%,4.5%,3.0%,14.1%,-20.8%
O=C1CS(=O)(=O)C2(C(=O)N(Cc3ccc(F)cc3)c3ccccc32)N1c1cccc(C(F)(F)F)c1 (stereo not drawn),.,.,4.2%,.,.,.
C/C(=N\NC(=O)c1cccc(F)c1)c1cccc(NC(=O)c2ccc(F)cc2)c1,2.0%,8.1%,?,-4.9%,3.1%,.
CC(=O)Nc1ccc(/C=C/c2nc(-c3ccccc3O)n[nH]2)cc1,?,?,?,.,3.55µM*,.
COc1ccc(-c2cn3cc(C(=O)NN)ccc3n2)cc1,?,?,7.57µM*,-7.0%,0.316µM*,.
Cc1nn(-c2ccccc2)c(C)c1/C=N/NC(=O)c1ccccc1O,8.6%,2.3%,1.9µM*,.,11.6%,.
Fc1ccc2c(Cl)c(-c3nnc(-c4cccs4)o3)sc2c1,0.651µM*,1.41µM*,0.19µM*,-9.1%,0.562µM*,4.47µM*
CC(C)C(NS(=O)(=O)c1ccc2c(c1)oc(=O)n2C)C(=O)N1CCN(c2cccc(Cl)c2)CC1 (stereo not drawn),.,.,4.9%,.,.,30.9%
COc1ccc2nc(Nc3nc4cc5c(cc4s3)OCO5)sc2c1,16.4%,16.0%,-16.3%,4.2%,-0.5%,?
Fc1ccc(CNc2nc(-c3ccc(Cl)cc3)cc(C(F)(F)F)n2)cc1,.,.,-1.9%,.,.,-13.6%
Cc1cc(Cl)c(S(=O)(=O)Nc2cccc(O)c2)cc1OCC(N)=O,2.5%,-2.4%,0.8%,-3.5%,-1.7%,3.98µM*
CC(C)CC(=O)Nc1ccc(Cl)c(-c2nc3ccccc3[nH]2)c1,.,.,-13.3%,.,.,.
Oc1ccc(N=Nc2ccc3c(c2)OCCO3)c(O)c1,?,1.26µM*,1.2µM*,.,1.12µM*,.
Cc1nc(SCC(=O)Nc2cc(C)on2)c2c(=O)n(C)c(=O)n(C)c2n1,12.6%,-2.3%,-0.6%,1.7%,-11.5%,-13.5%
CCOc1ccc(NC(=O)C2CCCN(c3c(CC)c(C)nc4ncnn34)C2)cc1 (stereo not drawn),-11.8%,-3.2%,0.0%,.,-16.3%,.
COc1ccc(Nc2c(-c3ccc(C)o3)nc3ccc(Cl)cn23)cc1,.,.,4.4%,.,.,13.3%
Cc1cccc(-n2cnc3sc(C)c(C)c3c2=O)c1,8.4%,0.7%,-12.1%,.,11.9%,.
